According to PubChem BioAssay AID652054 (National Center for Advancing Translational Sciences (NCATS), 2013):
The whole screen tested about 360,000 compounds, of which about 9,100 (2.5%) were called active. Roughly 4% stayed inconclusive and do not appear here. No stated cut-off is given here; in the data, active means max response below about -50%; inconclusive means no clear call, values can overlap the other calls; inactive means above that. What follows is part of a selection rich in actives, with near analogues and random picks from the rest.

target: D(3) dopamine receptor (Homo sapiens) (UniProt P35462); assay: qHTS of D3 Dopamine Receptor Antagonist: qHTS; conditions: D3R cells, DiscoveRx beta-arrestin luminescence, antagonist mode; stronger effect = lower value
Outline: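 Cells plated overnight at 1500 cells/well, then exposed to library compounds with dopamine controls for 90 minutes at 37 degrees C. DiscoveRx reagent added for 30–60 minutes at room temperature; luminescence read, quantitative HTS format.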
On the % scale 0 is the no-effect control and ±100 the full control effect.

Sequence of D(3) dopamine receptor (Homo sapiens) (P35462 whole entry, looked up): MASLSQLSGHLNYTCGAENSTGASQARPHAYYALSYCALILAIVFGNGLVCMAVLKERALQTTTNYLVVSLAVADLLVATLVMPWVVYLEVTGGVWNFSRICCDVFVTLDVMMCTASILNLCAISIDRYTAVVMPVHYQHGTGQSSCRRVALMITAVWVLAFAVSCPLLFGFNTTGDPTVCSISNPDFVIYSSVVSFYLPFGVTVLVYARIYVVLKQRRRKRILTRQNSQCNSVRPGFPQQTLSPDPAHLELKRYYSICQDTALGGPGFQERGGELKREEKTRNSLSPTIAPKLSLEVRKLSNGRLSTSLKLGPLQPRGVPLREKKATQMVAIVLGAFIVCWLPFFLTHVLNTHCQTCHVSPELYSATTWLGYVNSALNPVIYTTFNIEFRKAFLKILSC

SMILES | max response, negative = inhibition
CCSC1=C(C#N)C(=O)n2c1cc1c2CCCC1 | -65.6% (active)
O=C(NCc1ccc2c(c1)OCO2)C12CC3CC(CC(C3)C1)C2 | 10.5% (inactive)
CCCCOCCCNC(=O)c1ccccc1OCC | -16.2% (inactive)
O=C(Nc1cccc(S(=O)(=O)NC2=NCCC2)c1)c1ccc(F)cc1F | 5.01% (inactive)
COc1cccc(CC2(CO)CCCN(Cc3ccc(OC(F)F)cc3)C2)c1 (configuration not stated) | 8.8% (inactive)
Cc1ccc(NC(=O)N2CCC(O)(c3cccnc3)CC2)cc1 | 1.47% (inactive)
CCC(=O)c1ccc(OCC(=O)N(CC)CC2COc3ccccc3O2)cc1 (configuration not stated) | 10.7% (inactive)
Cc1ccccc1-c1n[nH]c(=S)n1/N=C/c1ccc(-c2ccccc2Br)o1 | -16.9% (inactive)
Cc1nc(C(F)(F)F)ccc1C(=O)N1CCC1(C)C(=O)NS(=O)(=O)c1ccccc1 (configuration not stated) | 25.3% (inactive)
COC(=O)CNC(=O)c1ccccc1[N+](=O)[O-] | 16.4% (inactive)
O=C(OCc1ccccc1)N1CCC2CC1c1cc(N3CCN(S(=O)(=O)c4cc(Cl)cc(Cl)c4)CC3)ccc12 (configuration not stated) | -1.81% (inactive)
Cc1cccc(C(=O)C(O)(c2ccccc2)C2CCCCC2=O)c1 (configuration not stated) | 6.43% (inactive)
O=C1OCCOC2CCCc3oc(-c4ccccc4)c1c32 (configuration not stated) | -1.49% (inactive)
S=C(Nc1ccc(Br)cc1)NC1CCN(Cc2ccccc2)CC1 | -58.1% (active)
COC(=O)c1ccc2c(c1)S(=O)(=O)NC2C (configuration not stated) | 18.4% (inactive)
Cc1ccccc1CN1CCN(C(=O)c2cccc(F)c2)CC1 | -63.6% (active)
O=C(Nc1ccc(F)c([N+](=O)[O-])c1)C1CC(=O)N(Cc2ccccc2)C1 (configuration not stated) | 16.3% (inactive)
Cn1c(C(=O)NCCCN2CCN(c3cccc(Cl)c3)CC2)cc2c(=O)n(C)c3ccccc3c21 | -103% (active)
Cc1cccc(C)c1NC(=O)C(c1cccc(F)c1)N1CCN(C)CC1 (configuration not stated) | -13.2% (inactive)
O=C1c2ccccc2-c2ccccc2NC1O (configuration not stated) | 0% (inactive)
Cn1cnnc1Sc1ccc(S(C)(=O)=O)cc1[N+](=O)[O-] | -78.8% (active)
CCN1CCCC1CNC(=O)c1ccc2c(c1)NC(=O)/C(=C\c1ccccc1F)S2 (configuration not stated) | -21.4% (inactive)

SMILES | max response, negative = inhibition
CC1(C)OC(=O)C2=C(C[C@@H](C3CCCC3)O[C@@H]2c2ccc(Cl)cc2)O1 | 0.96% (inactive)
CCCCN(CC)CCCNC(=O)CS(=O)(=O)Cc1nc(-c2cccc(OC)c2)oc1C | -50.9% (active)
N#Cc1ccsc1NC(=O)CN1CCCCC1 | -12% (inactive)
CN=C1C=C/C(=N/N=c2\ccn(O)cc2C)C=C1C | -67.8% (active)
CCCCCc1c(-c2cccc(Br)c2)ncn1CCc1ccccc1OC | 19.8% (inactive)
CC(C)Oc1cc(F)ccc1-c1cc(C(=O)Nc2ccc(F)cc2)[nH]n1 | -13.9% (inactive)
CCOC(=O)N1CCN(Cc2nc(Cc3cccc(C(F)(F)F)c3)no2)CC1 | -50.2% (active)
COCC(=O)N(C)C[C@H]1Oc2cc(Br)ccc2S(=O)(=O)N([C@H](C)CO)C[C@H]1C | 15.2% (inactive)
Nc1nc2cc(Cl)ccc2n1N | 0% (inactive)
O=C(NCCS(=O)(=O)N1CCN(c2ccccc2)CC1)c1cc(=O)c2ccccc2o1 | 9.87% (inactive)
c1ccc(-n2nnnc2NC2CCCCCC2)cc1 | -9.29% (inactive)
COc1ccccc1-c1sc2ccccc2c1-c1ccc(Br)nc1 | -14.1% (inactive)
CCc1nc2c(OCCC3CCCCC3)cccn2c1N(C)C(=O)c1ccco1 | -17.4% (inactive)
O=[N+]([O-])c1ccc(N2CCSCC2)cc1O | -6.65% (inactive)
COc1cccc(C2=CC(=O)C[C@H](c3ccc(F)cc3)C2)c1OC | -8.44% (inactive)
Cc1ccc(-c2ccc(/C=C(\C#N)C(N)=S)o2)c([N+](=O)[O-])c1 | -5.05% (inactive)
CCc1nc2c(OCc3cccc(OC)c3)cccn2c1N(C)C(=O)C(C)C | 10.3% (inactive)
COc1ccc(-c2cc(-c3ccc(N)cc3)nc(N)c2C#N)cc1OC | 23.8% (inactive)
COc1ccc(CN2CCC(C)(Oc3cccc(F)c3)C2)c2ccccc12 (configuration not stated) | -6.36% (inactive)
CCN1CCN(C(c2cccnc2)c2cc(Cl)c3cccnc3c2O)CC1 (configuration not stated) | -91.7% (active)
CCOC(=O)N1CCN(S(=O)(=O)c2ccc(C(=O)Nc3ccc(F)cc3F)cc2)CC1 | -76.7% (active)
CCCc1nc2ccccc2n1C(C)C(=O)NC(C)(C)C (configuration not stated) | -12.7% (inactive)

SMILES | max response, negative = inhibition
CC(Nc1nc(N2CCOCC2)nc2ccccc12)c1ccccc1 (configuration not stated) | -1.04% (inactive)
COc1ccc(NC(=O)CSc2nc(C)cs2)cc1 | 5.34% (inactive)
Cc1ccccc1S(=O)(=O)N1[C@@H](c2cccc(Cl)c2)C(C(=O)OC(C)(C)C)=CC[C@H]1c1ccc(Cl)cc1 | 6.92% (inactive)
CSc1ccc(CNC(=O)C2(C)CCCN2C)cc1 (configuration not stated) | 0% (inactive)
N#Cc1cccc(NC(=O)c2cc(C3CCCCN3C(=O)CCc3ccccc3)on2)c1 (configuration not stated) | -8.91% (inactive)
CN(C)C(=O)c1cccc(-c2cnc3c(NC=O)cc(-c4ccc(F)cc4)cn23)c1 | 95.3% (inactive)
Cn1ncc([N+](=O)[O-])c1C(=O)Nc1cc(Cl)ccc1Cl | 0% (inactive)
CN(CC(=O)NC1CCCCC1)S(=O)(=O)c1ccc(Br)s1 | -7.06% (inactive)
COc1ccc(Nc2cc(=O)oc3ccccc23)cc1 | -15.7% (inactive)
O=C(CN1CCN(Cc2ccccc2)CC1)Nc1ccc(F)c(F)c1 | -16.4% (inactive)
CCCn1c(N)c(C(=O)CSc2nnc(Cc3cccs3)n2C2CC2)c(=O)[nH]c1=O | 31% (inactive)
CCN(CC)CCNC(=O)c1ccc(NC(=O)c2cc(-c3ccncc3)nc3ccccc23)cc1 | -11% (inactive)
Cc1ccc(C(NC(=O)C2CCN(CCOc3ccc(Cl)cc3Cl)CC2)c2ccccn2)cc1 (configuration not stated) | -3.28% (inactive)
CC1(C)CN(CCc2ccccc2)C(=O)[C@H]1CC(=O)Nc1ccc(Br)cc1 | -16% (inactive)
O=C(Nc1ccccc1Cl)/C(Cl)=C(\Cl)S(=O)c1ccccc1 (configuration not stated) | -94.9% (active)
CCOC(=O)[C@]12CCC=C1N(Cc1ccco1)C(=O)[C@H](CC(=O)N1CCSCC1)C2 | 2.85% (inactive)
COc1cccc(CNc2nc(NCc3ccccc3OC)nc3ccsc23)c1 | 31.6% (inactive)
CCOC(=O)C(C(=O)c1ccccc1)C(c1ccccc1)c1nccc2ccccc12 (configuration not stated) | -11.4% (inactive)
Cc1ccccc1-c1nc(NC(C)C)nc2cc(-c3ccccc3)sc12 | 21.7% (inactive)
c1ccc(C(c2ccccc2)N2CCN(Cc3nnnn3C3CCCCC3)CC2)cc1 | -13.5% (inactive)
COC(=O)c1nc(NC(=O)c2ccccc2)n[nH]1 | 24.5% (inactive)
O=C1NC[C@H](Cc2ccc(O)cc2)N(C[C@H]2CCCN2C[C@H](Cc2ccccc2)N2C[C@H](Cc3ccccc3)N(CCc3ccccc3)C(=O)C2=O)C1=O | -27.9% (inactive)

SMILES | max response, negative = inhibition
CC1CC(C)CN(CCOc2cccc3ccccc23)C1 (configuration not stated) | -86.3% (active)
C[C@H](CO)N1C[C@H](C)[C@@H](CN(C)S(=O)(=O)c2ccc(Oc3ccccc3)cc2)OCc2cn(nn2)CCCC1=O | 2.13% (inactive)
CCCOc1ccc(F)cc1-c1cc(C(=O)NCc2ccc(F)cc2)[nH]n1 | -2.32% (inactive)
CCC(=O)N1Cc2cc(C(=O)NCc3cccc(F)c3)nc(-c3cccc(C4=CCCC4)c3)c2[C@H]1CCO | -8.57% (inactive)
CCCN1CC=C2C(C#N)=C(N)C(C#N)(C#N)C(c3cc(OC)ccc3OC)C2C1 (configuration not stated) | -67.2% (active)
CCCN(CC1COc2ccccc2O1)C(=S)Nc1ccc(C)cc1 (configuration not stated) | -53.1% (active)
Cc1ccc(S(=O)(=O)N/N=C\c2cc3c(cc2[N+](=O)[O-])OCO3)cc1 | -4.05% (inactive)
CC(C)c1cc(C(=O)N/N=C/c2ccoc2)c(O)c(C(C)C)c1 | -60.7% (active)
COc1ccc(CN2C3CCCC2CC(NC(=O)c2cccc(F)c2)C3)cc1 (configuration not stated) | -88.5% (active)
CCc1ccc(-c2nn(-c3ccccc3)cc2CSC(=N)N)cc1 | 6.38% (inactive)
Cc1ccc(N2C(=O)CC(NCc3ccc4c(c3)OCO4)C2=O)cc1Cl (configuration not stated) | -53.6% (active)
COc1ccc(/C=N/NC(=O)Nc2ccc3nsnc3c2)c(OC)c1 | -16.9% (inactive)
COc1cc(/C=N/n2c(C)n[nH]c2=S)ccc1OCc1ccccc1 | 4.09% (inactive)
Cc1cccc(CN2CCC(CNC(=O)Nc3ccc(F)c(Cl)c3)CC2)c1 | -60.2% (active)
CC1(C)CC(=O)C2=C(C1)N=C1SCCC(=O)N1C2c1ccc(C(F)(F)F)cc1 (configuration not stated) | -94.4% (active)
COc1cccc(/C=C2\SC(=S)N(CCCC(=O)N3CCOCC3)C2=O)c1 | -20.9% (inactive)
CCCc1ccc(OCC(O)CN2CCN(CCO)CC2)cc1 (configuration not stated) | 6.19% (inactive)
C=C1C(=O)OC2C1CCC(C)=CCCC1(C)OC21 (configuration not stated) | -90% (active)
OC[C@@H]1CN(Cc2cccs2)C[C@H](n2cnc3c(NC4CCCC4)ncnc32)O1 | 18.9% (inactive)
N#Cc1ccc(CN2CCN(CC(=O)Nc3ccccc3C(=O)NC3CC3)CC2)cc1 | 1.04% (inactive)
Cc1ccc(CN(C)C[C@@H]2OCc3cnnn3CCCC(=O)N([C@@H](C)CO)C[C@H]2C)cc1 | -25.2% (inactive)
